Measurements from PubChem BioAssay AID1159580 (chemical genetic matrix, 2015).
Values joined by “and” are separate entries in the source; they are usually repeats but may differ in a detail not shown here. Equal entries are not always repeated. The campaign covered roughly 5,500 compounds. About 2,000 (36%) were called active. About 18% were inconclusive and are not listed. No stated cut-off is given here; in the data, active means normalized growth mostly below about 0.91 (no sharp cut-off); inconclusive means no clear call, values can overlap the other calls; inactive means mostly above about 0.92. The list shows a part of the results.

Assay: chemical genetic growth profiling, strain panel (AID 1159580);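 further: tested at 20 µM; growth read once vehicle control cultures reached saturation at 30 °C; 1 = growth at the plate median or of vehicle wells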
Conditions: S. cerevisiae deletion strains, growth OD

For O=C(O)CCCOc1ccc(Cl)cc1Cl, the normalized growth (locus YAL013W, strain DEP1, stronger effect = lower value) was 0.993 (inactive), the normalized growth (locus YAL021C, strain ccr4, stronger effect = lower value) was 0.941 (inactive) and the normalized growth (locus YAL026C, strain drs2, stronger effect = lower value) was 0.931 (inactive). For the same compound, the normalized growth (locus YAL030W, strain snc1, stronger effect = lower value) was 0.944 (inactive), the normalized growth (locus YBL061C, strain skt5, stronger effect = lower value) was 0.948 (inactive) and the normalized growth (locus YBR009C, strain hhf1, stronger effect = lower value) was 0.951 (inactive). For the same compound, the normalized growth (locus YBR021W, strain FUR4, stronger effect = lower value) was 0.97 (inactive), the normalized growth (locus YBR023C, strain chs3, stronger effect = lower value) was 0.954 (inactive) and the normalized growth (locus YBR171W, strain sec66, stronger effect = lower value) was 0.888 (active). For the same compound, the normalized growth (locus YBR229C, strain ROT2, stronger effect = lower value) was 1.01 (inactive), the normalized growth (locus YBR231C, strain swc5, stronger effect = lower value) was 0.962 (inactive) and the normalized growth (locus YBR279W, strain paf1, stronger effect = lower value) was 0.962 (inactive). The normalized growth (locus YCL011C, strain gbp2, stronger effect = lower value) was 0.957 (inactive), the normalized growth (locus YCL016C, strain dcc1, stronger effect = lower value) was 0.958 (inactive) and the normalized growth (locus YCL029C, strain bik1, stronger effect = lower value) was 1 (inactive). The normalized growth (locus YCL061C, strain MRC1, stronger effect = lower value) was 0.938 (inactive), the normalized growth (locus YCL069W, strain vba3, stronger effect = lower value) was 0.944 (inactive) and the normalized growth (locus YCR088W, strain abp1, stronger effect = lower value) was 0.929 (inactive). For the same compound, the normalized growth (locus YDL005C, strain med2, stronger effect = lower value) was 0.946 (inactive), the normalized growth (locus YDL035C, strain GPR1, stronger effect = lower value) was 1.01 (inactive) and the normalized growth (locus YDL040C, strain nat1, stronger effect = lower value) was 0.961 (inactive). The normalized growth (locus YDL074C, strain BRE1, stronger effect = lower value) was 1 (inactive), the normalized growth (locus YDL101C, strain DUN1, stronger effect = lower value) was 1.01 (inactive) and the normalized growth (locus YDL134C, strain PPH21, stronger effect = lower value) was 0.999 (inactive). For the same compound, the normalized growth (locus YDL185W, strain tfp1, stronger effect = lower value) was 0.986 (inactive), the normalized growth (locus YDL192W, strain arf1, stronger effect = lower value) was 1.02 (inactive) and the normalized growth (locus YDR001C, strain nth1, stronger effect = lower value) was 0.942 (inactive). For the same compound, the normalized growth (locus YDR069C, strain doa4, stronger effect = lower value) was 0.955 (inactive), the normalized growth (locus YDR101C, strain arx1, stronger effect = lower value) was 1.01 (inactive) and the normalized growth (locus YDR137W, strain rgp1, stronger effect = lower value) was 0.817 (active). For the same compound, the normalized growth (locus YDR150W, strain NUM1, stronger effect = lower value) was 0.994 (inactive), the normalized growth (locus YDR159W, strain sac3, stronger effect = lower value) was 0.902 (inactive) and the normalized growth (locus YDR162C, strain NBP2, stronger effect = lower value) was 0.99 (inactive). The normalized growth (locus YDR195W, strain ref2) was 0.955 (inactive), the normalized growth (locus YDR297W, strain sur2, stronger effect = lower value) was 0.962 (inactive) and the normalized growth (locus YDR318W, strain mcm21, stronger effect = lower value) was 1.01 (inactive). For the same compound, the normalized growth (locus YDR334W, strain swr1, stronger effect = lower value) was 0.945 (inactive), the normalized growth (locus YDR335W, strain msn5, stronger effect = lower value) was 0.943 (inactive) and the normalized growth (locus YDR388W, stronger effect = lower value) was 1.01 (inactive). For the same compound, the normalized growth (locus YDR392W, strain spt3, stronger effect = lower value) was 0.893 (inactive), the normalized growth (locus YDR502C, strain sam2, stronger effect = lower value) was 1.01 (inactive) and the normalized growth (locus YEL003W, strain gim4, stronger effect = lower value) was 0.963 (inactive). The normalized growth (locus YEL037C, strain rad23, stronger effect = lower value) was 0.954 (inactive), the normalized growth (locus YEL061C, strain CIN8 (second series), stronger effect = lower value) was 0.929 (inactive) and the normalized growth (locus YEL061C, strain CIN8, stronger effect = lower value) was 0.998 (inactive). The normalized growth (locus YER015W, strain faa2, stronger effect = lower value) was 0.969 (inactive), the normalized growth (locus YER016W, strain bim1, stronger effect = lower value) was 0.962 (inactive) and the normalized growth (locus YER110C, stronger effect = lower value) was 1.01 (inactive). For the same compound, the normalized growth (locus YER111C, strain swi4, stronger effect = lower value) was 0.944 (inactive), the normalized growth (locus YER155C, strain BEM2 (second series), stronger effect = lower value) was 0.887 (inactive) and the normalized growth (locus YER155C, strain BEM2, stronger effect = lower value) was 0.98 (inactive). The normalized growth (locus YER167W, strain BCK2, stronger effect = lower value) was 0.991 (inactive), the normalized growth (locus YFR010W, strain ubp6, stronger effect = lower value) was 0.951 (inactive) and the normalized growth (locus YGL078C, strain dbp3, stronger effect = lower value) was 1.01 (inactive). The normalized growth (locus YGL086W, strain mad1, stronger effect = lower value) was 0.99 (inactive), the normalized growth (locus YGL167C, strain pmr1, stronger effect = lower value) was 0.929 (inactive) and the normalized growth (locus YGL173C, strain kem1, stronger effect = lower value) was 0.952 (inactive). For the same compound, the normalized growth (locus YGL227W, strain vid30, stronger effect = lower value) was 0.93 (inactive), the normalized growth (locus YGL240W, strain doc1, stronger effect = lower value) was 0.912 (inactive) and the normalized growth (locus YGL248W, strain PDE1, stronger effect = lower value) was 1.01 (inactive). For the same compound, the normalized growth (locus YGL253W, strain hxk2, stronger effect = lower value) was 0.939 (inactive), the normalized growth (locus YGR078C, strain PAC10, stronger effect = lower value) was 1.01 (inactive) and the normalized growth (locus YGR135W, strain pre9, stronger effect = lower value) was 1.01 (inactive). The normalized growth (locus YGR229C, strain SMI1, stronger effect = lower value) was 1.03 (inactive), the normalized growth (locus YGR252W, strain gcn5, stronger effect = lower value) was 0.982 (inactive) and the normalized growth (locus YHR013C, strain ard1, stronger effect = lower value) was 0.93 (inactive). For the same compound, the normalized growth (locus YHR027C, strain rpn1, stronger effect = lower value) was 0.938 (inactive), the normalized growth (locus YHR030C, strain SLT2, stronger effect = lower value) was 0.999 (inactive) and 0.829 (active) and the normalized growth (locus YHR079C, strain IRE1 (second series), stronger effect = lower value) was 1.01 (inactive). The normalized growth (locus YHR079C, strain IRE1, stronger effect = lower value) was 0.757 (active), the normalized growth (locus YHR094C, strain hxt1, stronger effect = lower value) was 1.01 (inactive) and the normalized growth (locus YHR129C, strain ARP1, stronger effect = lower value) was 0.993 (inactive). For the same compound, the normalized growth (locus YHR142W, strain chs7, stronger effect = lower value) was 0.939 (inactive), the normalized growth (locus YHR200W, strain rpn10, stronger effect = lower value) was 1 (inactive) and the normalized growth (locus YIL066C, strain RNR3, stronger effect = lower value) was 1.01 (inactive). The normalized growth (locus YIL073C, strain SPO22, stronger effect = lower value) was 1.1 (inactive), the normalized growth (locus YIL125W, strain kgd1, stronger effect = lower value) was 0.991 (inactive) and the normalized growth (locus YIR030C, strain dcg1, stronger effect = lower value) was 1.01 (inactive). The normalized growth (locus YJL092W, strain hpr5, stronger effect = lower value) was 0.94 (inactive), the normalized growth (locus YJL095W, strain BCK1 (second series), stronger effect = lower value) was 0.95 (inactive) and the normalized growth (locus YJL095W, strain BCK1, stronger effect = lower value) was 1.01 (inactive) and 0.838 (active). The normalized growth (locus YJL115W, strain asf1, stronger effect = lower value) was 0.922 (inactive), the normalized growth (locus YJL129C, strain trk1, stronger effect = lower value) was 0.847 (active) and the normalized growth (locus YJL134W, strain LCB3, stronger effect = lower value) was 0.998 (inactive). The normalized growth (locus YJL154C, strain vps35, stronger effect = lower value) was 0.948 (inactive), the normalized growth (locus YJL164C, strain tpk1, stronger effect = lower value) was 0.961 (inactive) and the normalized growth (locus YJL166W, strain qcr8, stronger effect = lower value) was 0.942 (inactive). For the same compound, the normalized growth (locus YJL168C, strain set2, stronger effect = lower value) was 1.01 (inactive), the normalized growth (locus YJL187C, strain SWE1 (second series), stronger effect = lower value) was 0.999 (inactive) and the normalized growth (locus YJL187C, strain SWE1, stronger effect = lower value) was 0.947 (inactive). The normalized growth (locus YJR043C, strain POL32, stronger effect = lower value) was 0.997 (inactive) and the normalized growth (locus YJR066W, strain TOR1, stronger effect = lower value) was 0.779 (active).
